# sEH inh – soluble epoxide hydrolase inhibitors, primary screen, biochemical, human sEH. Bifunctional epoxide hydrolase 2 (Homo sapiens), P34913. recombinant human sEH enzymatic activity assay. inhibition, % at 2 µM. 0.34% of 91,000 active; in the data active = inhibition above about 80%
# Target sequence (P34913 whole entry, looked up): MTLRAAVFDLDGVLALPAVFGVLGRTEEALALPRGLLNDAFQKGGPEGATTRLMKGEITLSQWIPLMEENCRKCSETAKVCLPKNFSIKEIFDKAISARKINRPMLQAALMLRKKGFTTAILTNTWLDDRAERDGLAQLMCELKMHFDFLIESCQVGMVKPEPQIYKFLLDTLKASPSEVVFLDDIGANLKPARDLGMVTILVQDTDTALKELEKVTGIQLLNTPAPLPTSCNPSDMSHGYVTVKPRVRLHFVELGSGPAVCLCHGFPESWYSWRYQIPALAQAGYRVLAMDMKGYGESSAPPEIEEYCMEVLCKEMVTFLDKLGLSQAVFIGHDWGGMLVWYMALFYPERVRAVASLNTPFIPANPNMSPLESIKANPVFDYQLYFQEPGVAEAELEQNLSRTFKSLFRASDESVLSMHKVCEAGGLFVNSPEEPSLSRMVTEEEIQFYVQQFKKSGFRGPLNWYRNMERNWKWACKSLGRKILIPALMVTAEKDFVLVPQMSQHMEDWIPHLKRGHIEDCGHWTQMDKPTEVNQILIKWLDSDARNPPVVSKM
# sEH activator – soluble epoxide hydrolase activators, primary screen, biochemical, human sEH | Bifunctional epoxide hydrolase 2 (Homo sapiens), P34913 | purified human sEH enzymatic activity, activator screen | activation, % at 2 µM | 0.04% of 91,000 active | AID 717, 2007; in the data active = activation above about 37%
# CYP2C9 activ – human CYP2C9 activators, primary screen, biochemical, luminescence; Cytochrome P450 2C9 (Homo sapiens), P11712; recombinant CYP2C9, luciferin-H conversion; hits give high values; factor 1 = untreated enzyme, 0 = blocked; activation factor at 5 µM; 1.4% of 96,000 active;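 active = activation factor of 2 or more for CYP2C9 at a 5 µM dose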;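 note: 0 = sulfaphenazole-blocked wells and 1 = vehicle-only wells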
# CYP2C9 inh – blockers of cytochrome P450 2C9 activity – biochemical, luminescence, ADME assay, primary screen. P11712. CYP2C9 Supersomes, luciferin-H conversion. inhibition, % at 5 µM. 20% of 96,000 active;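 active = blocking of liver enzyme CYP2C9 beyond about 50% at 5 µM, limit read from the data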
# CYP2C19 inh – blockers of cytochrome P450 2C19 activity – biochemical, luminescence, ADME assay, primary screen; AID 778, 2007; 21% of 96,000 active; inhibition, % at 5 µM; CYP2C19 Supersomes, luciferin-H EGE luminescence, 30 min;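 active = CYP2C19 inhibition above a set limit at 5 µM in the primary screen, cut at about 50% in these data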;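 note: plate controls were negative control wells for no effect and 2.5 mM tranylcypromine positive control for full effect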
# CYP2C19 act – human CYP2C19 activators, primary screen, biochemical, luminescence; recombinant CYP2C19, luciferin-H EGE luminescence; hits give high values; 0 = fully inhibited enzyme, 1 = untreated enzyme; activation factor at 5 µM; 96,000 tested, under 10 active;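 active = activation factor of at least 2 at 5 µM in the primary screen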;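 note: 0 = wells with 2.5 mM tranylcypromine and 1 = vehicle-only wells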
# An asterisk follows results filed as active; . = no result shown. Hits are enriched below; roughly 27% of the tested compounds scored in any of these assays.
SMILES,sEH inh,sEH activator,CYP2C9 activ,CYP2C9 inh,CYP2C19 inh,CYP2C19 act
CCCc1cc(C(=O)NCC(C)C)no1,-3,4,0.8,15,33,0.7
c1ccc(C(c2nnnn2Cc2ccco2)N2CCN(c3nc4ccccc4s3)CC2)cc1 (stereo unspecified),-1,5,.,.,.,.
c1ccc(Cn2c(CSc3nnnn3-c3ccccc3)nc3ccccc32)cc1,-14,13,1,2,2,1
Cc1cc(C)cc(NC(=O)c2snc3c(=O)[nH]cnc23)c1,-16,16,1,2,11,0.9
Cc1ccnc(NC(=O)c2cccc(NS(=O)(=O)c3ccccc3C)c2)c1,15,-13,0.7,33,52*,0.5
O=C(CCN1C(=O)c2ccccc2C1=O)Nc1cccc(S(=O)(=O)N2CCCCC2)c1,14,-16,0.1,92*,81*,0.2
Cc1ccccc1NC(=O)Cn1nnc2c(cnn2-c2ccc(F)cc2)c1=O,-10,11,1,4,7,0.9
CCCCC(c1nnnn1CCOC)N1CCN(c2cccc(OC)c2)CC1 (stereo unspecified),.,.,0.5,54*,70*,0.3
COC(=O)[C@H](CCSC)NC(=O)Nc1ccc(OC)c(Cl)c1,-12,10,1.2,-17,42,0.6
CCCC(=O)O[C@H]1C[C@@H](C)N(C(=O)c2ccccc2)c2ccc(C)cc21,8,-4,0.4,63*,58*,0.4
Cc1ccnc(NC2c3ccccc3C(=O)N2Cc2ccccc2Cl)c1 (stereo unspecified),.,.,0.8,23,5,0.9
CCCC(=O)NC(=S)Nc1ccccc1C(F)(F)F,-4,6,0.5,50*,55*,0.5
COc1ccc(-c2ccnc3nc(-n4cccc4)nn23)cc1,9,-7,0.5,51*,26,0.7
CC(=O)N1CCN(c2ccccc2NC(=O)COc2ccc(Br)cc2)CC1,2,-3,0.6,38,30,0.7
O=C(COC(=O)C1CC1)c1c[nH]c2ccccc12,-3,3,1,-2,28,0.7
Cc1ccc2nc3sc(C(=O)N4CCCc5ccccc54)c(N)c3cc2c1,-12,10,0.1,92*,87*,0.1
CCCOc1ccc2oc(=O)c3c(c2c1)CCCN3C(=O)CN(C)Cc1ccccc1,6,-2,0.1,86*,55*,0.4
CCOC(=O)N1CCN(C(=O)C(=O)Nc2ccc3nc4n(c(=O)c3c2)CCCCC4)CC1,-3,1,0.5,52*,28,0.7
COc1ccc(C(=O)NCC(c2ccc(F)cc2)N2CCOCC2)cc1S(=O)(=O)N1CCCC1 (stereo unspecified),12,-11,0.9,11,92*,0.1
Cc1ccccc1OCC(=O)NNC(=O)c1ccc(-c2ccccc2)cc1,-9,9,1.2,-24,16,0.8
COC(=O)C1CCCN1C(=O)C1CCCN1C(=O)CNC(=O)OCc1ccccc1 (stereo unspecified),-4,6,1,3,-6,1.1
COc1ccc(NC(=O)C(c2ccc(C)cc2)N(C)C(=O)c2cnccn2)cc1 (stereo unspecified),.,.,0.5,53*,52*,0.5
CC(=O)N1CCC(N(CCN2CCOCC2)C(=O)Nc2ccc(Cl)c(Cl)c2)CC1,-14,13,.,.,.,.
Nc1nnc(SCCOc2ccccc2)s1,-4,0,0.4,63*,87*,0.1
COc1cccc(C2NC(=O)c3ccccc3O2)c1OC (stereo unspecified),2,-4,0.7,30,86*,0.1
SMILES,sEH inh,sEH activator,CYP2C9 activ,CYP2C9 inh,CYP2C19 inh,CYP2C19 act
CCN1CCN(c2ccc(NC(=O)c3cccc4ncccc34)cc2)CC1,5,-4,1,3,7,0.9
CCC(=O)N(Cc1cc(=O)[nH]c2ccccc12)c1cccc(C)c1,.,.,0.7,27,16,0.8
CCOC(=O)C(O)(CC(=O)c1ccc(OC)cc1)C(F)(F)F (stereo unspecified),0,5,.,.,.,.
COc1ccc(S(=O)(=O)N2CCCC2C(=O)Nn2cnnc2)cc1 (stereo unspecified),.,.,1.1,-7,7,0.9
CCOC(=O)c1cc2sc(C)cc2n1CC(=O)N1CCc2ccccc21,-14,13,0.9,10,13,0.9
Cc1ccc(S(=O)(=O)NCCSc2nnnn2-c2cc(C)ccc2C)cc1,2,1,1.4,-35,61*,0.4
CCC(Sc1nc2ccccc2c2nc3ccccc3n12)C(=O)NCc1ccco1 (stereo unspecified),-7,4,0.2,78*,6,0.9
COC(=O)COc1ccc(S(=O)(=O)Nc2ccccc2SC)cc1,-8,12,.,.,.,.
COC(=O)NCC(C)OC(=O)Nc1cccc(Cl)c1 (stereo unspecified),-10,11,0.6,35,59*,0.4
COc1ccc(-n2nnnc2SCC#CCO)cc1,3,-2,0.6,45,90*,0.1
Cc1ccc(NC(=O)C(C)N2C(=O)C3C4CC(C(Br)C4Br)C3C2=O)cc1 (stereo unspecified),1,1,0.7,29,47,0.5
CN(CCCC(=O)Nc1ccncc1)S(=O)(=O)c1ccc(Cl)cc1,0,-2,0,99*,98*,0
Clc1ccc(Cn2c(-c3cccnc3Cl)nc3ccccc32)cc1,-4,7,0.4,65*,82*,0.2
COC(=O)c1[nH]c2cc(OC)ccc2c1N,27,-26,1,3,22,0.8
CC1(C)NC(=O)N(CC(O)COc2ccc(-c3ccccc3)cc2)C1=O (stereo unspecified),7,-6,0.9,13,44,0.6
O=C(NCCCN1CCCC1=O)c1cncc(Br)c1,8,-6,1.1,-8,-13,1.1
CCN(CC)C(=O)CSc1nc2c(sc(=S)n2Cc2ccco2)c(=O)n1-c1ccccc1,-15,18,0.5,52*,36,0.6
O=C(CSc1nc2ccccc2[nH]1)NCc1ccco1,-3,0,0.9,10,20,0.8
O=S(=O)(N/N=C/c1ccc2c(c1)OCCO2)c1ccc(Cl)cc1,4,-2,0.3,71*,32,0.7
CCCCOC(=O)c1ccc(NC(=O)Nc2ccc(OC)c(OC)c2)cc1,32,-34,0.6,39,16,0.8
O=C(c1ccc(CNc2c(N3CCOCC3)c(=O)c2=O)cc1)N1CC=C(c2ccccc2)CC1,.,.,0.4,59*,43,0.6
OCCN1CCOCCN(CCO)CCN(CCO)CC1,.,.,1.1,-8,-12,1.1

# Source: PubChem
